# From PubChem BioAssay (NCATS)
# Records with an inconclusive call do not appear. Where a call stands in place of a potency, no number is given. Unmarked numbers belong to inactive results. Active and inactive are the calls of the source. Unless noted, calls follow the shape of the dose curve; as a rule, active = well fitted curve in the direction sought with a large enough effect; inconclusive = small, poorly fitted or top-dose-only effect, or another doubt; inactive = no such curve, though single readings can be large; an effect the other way counts as inactive or inconclusive.
# Key:
# [1] = target: Ubiquitin carboxyl-terminal hydrolase 1 (Homo sapiens) (UniProt O94782); assay: Inhibitors of USP1/UAF1: Pilot qHTS (AID 504865); also: nearly all actives have a fitted effect of over 35% in size; also: potency is read from the fitted curve at half-maximal effect
# Ubiquitin carboxyl-terminal hydrolase 1 (Homo sapiens), sequence (O94782 whole entry, looked up): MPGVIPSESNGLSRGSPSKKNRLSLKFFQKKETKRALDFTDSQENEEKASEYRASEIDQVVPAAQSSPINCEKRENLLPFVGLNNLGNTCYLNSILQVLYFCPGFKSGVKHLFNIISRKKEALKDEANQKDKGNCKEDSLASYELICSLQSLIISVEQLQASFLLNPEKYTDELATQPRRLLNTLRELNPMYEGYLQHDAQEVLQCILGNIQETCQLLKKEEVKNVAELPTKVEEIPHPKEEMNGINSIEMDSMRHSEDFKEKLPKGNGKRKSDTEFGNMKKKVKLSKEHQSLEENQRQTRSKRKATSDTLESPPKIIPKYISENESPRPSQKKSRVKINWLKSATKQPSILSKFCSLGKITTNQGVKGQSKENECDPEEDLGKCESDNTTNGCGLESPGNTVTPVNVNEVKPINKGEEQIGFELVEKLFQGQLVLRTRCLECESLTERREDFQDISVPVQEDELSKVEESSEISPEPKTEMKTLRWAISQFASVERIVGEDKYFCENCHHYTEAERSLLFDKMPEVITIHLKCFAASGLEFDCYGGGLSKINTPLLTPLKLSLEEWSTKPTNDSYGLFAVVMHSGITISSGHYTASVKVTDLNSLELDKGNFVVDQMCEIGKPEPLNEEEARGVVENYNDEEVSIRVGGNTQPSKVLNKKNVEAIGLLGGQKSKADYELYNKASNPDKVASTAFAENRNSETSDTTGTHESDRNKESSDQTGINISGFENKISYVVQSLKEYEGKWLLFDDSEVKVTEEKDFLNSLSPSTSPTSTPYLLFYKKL
# Method in brief: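 1nM USP1/UAF1 + cpd, 15 min RT; start w/ Ub-Rho 150nM final; kinetic FL 480/540 nm, 6 reads q60 s. Buffer 50mM HEPES pH 7.8, 0.5mM EDTA, 1mM TCEP, 0.01% Tween-20, 0.1 mg/ml BSA.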
# [2] = target: Cytochrome P450 3A4 (Homo sapiens) (UniProt P08684); assay: qHTS Assay for Inhibitors and Substrates of Cytochrome P450 3A4 (AID 884); also: nearly all actives have a fitted effect of over 50% in size; also: potency is read from the fitted curve at half-maximal effect
# Cytochrome P450 3A4 (Homo sapiens), sequence (P08684 whole entry, looked up): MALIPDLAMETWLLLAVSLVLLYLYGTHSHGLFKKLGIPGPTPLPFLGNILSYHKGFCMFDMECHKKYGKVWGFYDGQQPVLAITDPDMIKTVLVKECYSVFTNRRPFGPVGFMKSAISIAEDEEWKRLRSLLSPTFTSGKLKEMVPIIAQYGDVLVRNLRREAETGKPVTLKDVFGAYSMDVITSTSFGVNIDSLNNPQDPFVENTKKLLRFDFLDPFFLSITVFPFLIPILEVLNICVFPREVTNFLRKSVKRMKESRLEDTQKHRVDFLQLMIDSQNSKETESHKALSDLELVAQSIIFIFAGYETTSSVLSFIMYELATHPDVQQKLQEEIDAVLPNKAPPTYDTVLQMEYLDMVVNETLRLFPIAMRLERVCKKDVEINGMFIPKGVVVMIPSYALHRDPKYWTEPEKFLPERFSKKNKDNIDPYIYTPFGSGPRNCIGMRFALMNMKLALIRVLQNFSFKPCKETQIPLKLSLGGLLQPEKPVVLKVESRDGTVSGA
# Method in brief: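 Luminescent readout of luciferin produced by CYP3A4 (20 nM) dealkylation of Luciferin-PPXE, 25 uM (its KM). NADPH-driven reaction ran 60 min at RT after 10 min compound preincubation; data scaled to 57 uM ketoconazole as 100% inhibition.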
# [3] = S16 Schwann cell PMP22 intronic element beta-lactamase assay (AID 624044; calls by dose curve; also: nearly all actives have a fitted effect of over 15% in size; also: potency is read from the fitted curve at half-maximal effect); conditions: S16 rat Schwann cells, PMP22 element beta-lactamase FRET, 24 h; ratio activity, negative = inhibition: at 38.3 µM (top of the series)
# Method in brief: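 Beta-lactamase reporter under a PMP22 intronic regulatory element in stable S16 rat Schwann cells; 24 h compound exposure. 460 nm blue signal normalized between DMSO (0%) and potassium clavulanate, with 535 nm FRET tracking viability; curves classed by r2 and response.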
# [4] = target: Luciferin 4-monooxygenase (Photinus pyralis) (UniProt P08659); assay: Biochemical firefly luciferase enzyme assay for NPC (AID 624030);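 also: purified P. pyralis luciferase at 10 nM with luciferin and ATP substrate; nearly all actives have a fitted effect of over 70% in size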
# Luciferin 4-monooxygenase (Photinus pyralis), sequence (P08659 whole entry, looked up): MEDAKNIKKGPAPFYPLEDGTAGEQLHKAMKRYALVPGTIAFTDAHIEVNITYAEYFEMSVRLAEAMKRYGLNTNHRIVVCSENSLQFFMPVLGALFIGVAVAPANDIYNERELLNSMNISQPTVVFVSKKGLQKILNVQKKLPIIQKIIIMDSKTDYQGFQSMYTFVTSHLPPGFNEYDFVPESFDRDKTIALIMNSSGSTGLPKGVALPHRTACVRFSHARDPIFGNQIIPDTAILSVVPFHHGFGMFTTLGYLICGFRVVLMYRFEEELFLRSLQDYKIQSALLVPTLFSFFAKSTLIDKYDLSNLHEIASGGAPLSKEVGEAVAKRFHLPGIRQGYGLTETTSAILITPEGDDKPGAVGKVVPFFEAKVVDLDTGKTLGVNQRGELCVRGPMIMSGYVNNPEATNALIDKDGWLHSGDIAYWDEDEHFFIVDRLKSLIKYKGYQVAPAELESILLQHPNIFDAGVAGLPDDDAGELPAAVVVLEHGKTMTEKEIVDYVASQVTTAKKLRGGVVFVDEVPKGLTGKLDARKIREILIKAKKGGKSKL
# Method in brief: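 Counter-screen for direct inhibition of the luciferase enzyme by approved-drug library compounds, run at 10 nM enzyme in 50 mM Tris acetate (final). Luminescence was read within 5 min of enzyme-buffer addition and normalized to PTC124 versus DMSO (0%).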
structure (smiles),measurement,setting,value
C[C@]12CCC3C(CC[C@]4(O)C[C@@H](O)CC[C@]34C=O)[C@@]1(O)CC[C@@H]2C1=CC(=O)OC1 (some centres not stated),Potency,[1],inactive
CC(=O)O[C@H]1C[C@H]2CC[C@@H]3[C@H]4C[C@@H]([N+]5(C)CCCCC5)[C@@H](OC(C)=O)[C@]4(C)CC[C@@H]3[C@@]2(C)C[C@@H]1[N+]1(C)CCCCC1,Potency,[1],inactive
CNC(C)C1CC[C@H](N)[C@@H](OC2C(N)C[C@H](N)[C@@H](OC3OC[C@](C)(O)C(NC)[C@H]3O)C2O)O1 (some centres not stated),Potency,[1],inactive
CC1CC(Cl)CCC1C(=O)OC(C)(C)C (configuration not stated),Potency,[2],inactive
same,Potency,[1],inactive
COc1ccc(CC2NC[C@H](O)[C@H]2OC(C)=O)cc1 (some centres not stated),Potency,[2],inactive
same,Potency,[1],inactive
CC(=O)OC1CCC2(C)C3=C(CCC2C1(C)C)[C@@]1(C)CCC(C(C)CCC=C(C)C)[C@@]1(C)CC3 (some centres not stated),Potency,[2],inactive
same,Potency,[1],inactive
CN1[C@H]2CC(OC(=O)[C@H](CO)c3ccccc3)C[C@H]1[C@H]1O[C@H]12 (some centres not stated),Potency,[1],inactive
CC(C)N(C(=O)CCl)c1ccccc1,Potency,[2],inactive
same,Potency,[1],inactive
CN[C@@H](CC(C)C)C(=O)N[C@@H]1C(=O)N[C@H](CC(N)=O)C(=O)N[C@@H]2C(=O)N[C@H]3C(=O)N[C@H](C(=O)N[C@H](C(=O)O)c4cc(O)cc(O)c4-c4cc3ccc4O)[C@H](O)c3ccc(c(Cl)c3)Oc3cc2cc(c3O[C@H]2O[C@@H](CO)[C@@H](O)[C@@H](O)[C@@H]2O[C@@H]2C[C@](C)(N)[C@H](O)[C@H](C)O2)Oc2ccc(cc2Cl)[C@@H]1O,Potency,[1],inactive
C[C@H]1O[C@H](O[C@H]2[C@H](O)[C@@H](O)[C@@H](O)[C@H](O)[C@@H]2O)[C@@H](N)C[C@@H]1NC(=N)C(=O)O,Potency,[2],inactive
same,Potency,[1],inactive
CC[N+](C)(CC)CCC[n+]1c(-c2ccccc2)c2cc(N)ccc2c2ccc(N)cc21,Potency,[1],7.94 µM (active)
C[C@@]12C=CC(=O)C=C1CCC1C2CC[C@]2(C)C(=O)CCC12 (some centres not stated),Potency,[2],inactive
same,Potency,[1],inactive
NCC(N)C(=O)c1ccccc1 (configuration not stated),Potency,[2],inactive
same,Potency,[1],inactive
CC(C)n1c(/C=C\[C@@H](O)C[C@@H](O)CC(=O)O)c(-c2ccc(F)cc2)c2ccccc21,Potency,[1],inactive
CC1(C)S[C@H]2[C@@H](N)C(=O)N2[C@H]1C(=O)O,Potency,[2],inactive
same,Potency,[1],inactive
N#Cc1c(Cl)c(Cl)c(Cl)c(C#N)c1Cl,Potency,[2],3.16 µM (active)
same,Potency,[1],10 µM (active)
CC[C@@H]1CN2CCc3cc(OC)c(OC)cc3[C@H]2C[C@@H]1C[C@H]1NCCc2cc(OC)c(OC)cc21,Potency,[1],inactive
CC1COC2=C1C(=O)C(=O)c1c2ccc2c1CCCC2(C)C (configuration not stated),Potency,[1],79.4 µM (active)
OCC1OC(n2cnc3cc(Cl)c(Cl)cc32)C(O)C1O (configuration not stated),Potency,[2],inactive
same,Potency,[1],inactive
CC1=CC(=O)c2c(O)cccc2C1=O,Potency,[2],inactive
same,Potency,[1],17.8 µM (active)
C/C=C1/C[C@@H](C)[C@](O)(CO)C(=O)OCC2=CCN3CC[C@@H](OC1=O)C23 (some centres not stated),Potency,[2],inactive
same,Potency,[1],inactive
CC(C)=O,Potency,[1],inactive
same,Potency,[3],inactive
CNC1=CN(O)C(c2ccccc2)=c2cc(Cl)ccc2=N1,Potency,[1],inactive
same,Potency,[4],inactive
same,Potency,[3],inactive
C[N+]12CCC(CC1)[C@@H](OC(=O)C(O)(c1ccccc1)c1ccccc1)C2,Potency,[1],inactive
COc1cc2c(cc1OC)-c1c(OC)c(OC)c(C=O)c3c1[C@H](C2)N(C)CC3,Potency,[1],20 µM (active)
CN(CCC(N)CC(=O)NC1C=CC(n2ccc(N)nc2=O)OC1C(=O)O)C(=N)N (configuration not stated),Potency,[2],0.199 µM (active)
same,Potency,[1],inactive
O=C1CC[C@]2(O)C3Cc4ccc(O)c5c4C2(CCN3CC2CC2)C1O5 (some centres not stated),Potency,[2],inactive
same,Potency,[1],inactive
O=C(NC(=O)c1c(F)cccc1F)Nc1ccc(Cl)cc1,Potency,[2],inactive
same,Potency,[1],inactive
COc1ccc(C2Oc3c(I)c(OC)cc(OC)c3CC2O)cc1OC (configuration not stated),Potency,[2],3.16 µM (active)
same,Potency,[1],inactive
CC(=O)OCC1=C(C(=O)O)N2C(=O)C(NC(=O)CCCC(N)C(=O)O)C2SC1 (configuration not stated),Potency,[2],inactive
same,Potency,[1],inactive
COC(=O)/C(C)=C\CC12OC(C)(C)C3CC(C=C4C(=O)c5c(OC)c6c(c(CC=C(C)C)c5OC431)OC(C)(CCC=C(C)C)C=C6)C2=O (configuration not stated),Potency,[2],3.16 µM (active)
same,Potency,[1],39.8 µM (active)
Cc1cccc2c3c(ccc12)C1=C(C(=O)C3=O)C(C)CO1 (configuration not stated),Potency,[1],50.1 µM (active)
CSc1nc(NC(C)C)nc(NC(C)C)n1,Potency,[2],inactive
same,Potency,[1],inactive
CC[C@]1([C@H]2O[C@@H]([C@@H]3O[C@](O)(CO)[C@@H](C)C[C@H]3C)C[C@H]2C)CC[C@@H]([C@]2(C)CC[C@@]3(C[C@@H](O)[C@@H](C)[C@@H]([C@H](C)[C@H](OC)[C@H](C)C(=O)O)O3)O2)O1,Potency,[1],inactive
same,Potency,[4],inactive
same,Potency,[3],0.562 µM (active)
O=C1C=C2C(=CCOC2O)O1 (configuration not stated),Potency,[2],inactive
same,Potency,[1],50.1 µM (active)
NC[C@@H]1O[C@H](OC2[C@@H](CO)O[C@@H](OC3[C@H](O)[C@H](N)C[C@H](N)[C@H]3OC3O[C@H](CO)[C@@H](O)[C@H](O)[C@@H]3N)[C@H]2O)C(N)[C@H](O)[C@@H]1O (some centres not stated),Potency,[1],inactive
COc1ccc(CC2NCC(O)C2OC(C)=O)cc1 (configuration not stated),Potency,[2],inactive
C[C@]12[C@H](O)CC3C(CC[C@@H]4C[C@@H](O)CC[C@]34C)[C@@]1(O)CC[C@@H]2C1=CC(=O)OC1 (some centres not stated),Potency,[2],inactive
COc1cc2c(cc1OC)-c1c(OC)c(OC)c(CO)c3c1C(C2)N(C)CC3 (configuration not stated),Potency,[2],31.6 µM (active)
CC1=CC(=O)C2=C(C)C[C@H](O)[C@H]3[C@H](C)C(=O)O[C@@H]3C12 (some centres not stated),Potency,[2],inactive
O=c1cccc2n1CC1CC2CN2CCCC[C@H]12 (some centres not stated),Potency,[2],inactive
O=CN1CC2CC(C1)c1cccc(=O)n1C2 (configuration not stated),Potency,[2],inactive
COc1cc2c(cc1OC)-c1c(O)c(OC)cc3c1[C@H](C2)N(C)CC3,Potency,[2],7.94 µM (active)
CC(C)[C@]1(NC(=O)[C@@H]2C=C3c4cccc5[nH]cc(c45)C[C@H]3N(C)C2)O[C@@]2(O)C3CCCN3C(=O)[C@H](Cc3ccccc3)N2C1=O (some centres not stated),Potency,[2],1 µM (active)
